This passage reports binding signal results from publication PMC10668032, “Altered binding affinity of SIX1-Q177R correlates with enhanced WNT5A and WNT pathway effector expression in Wilms tumor”.

The full ranking holds about 33,000 sequences; the median of “e-score” is about -0.05, and the highest 2% start at about 0.38. What follows is part of a selection rich in the highest values, with near analogues and random picks from the rest.

The assay deals with T1, SIX1-Q177R homeodomain (human, UniProt Q15475 108-198, Q177R).
T1 sequence: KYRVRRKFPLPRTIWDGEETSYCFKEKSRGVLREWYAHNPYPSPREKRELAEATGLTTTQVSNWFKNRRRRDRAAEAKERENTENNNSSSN
The experiment in a line: universal protein binding microarray; Universal all-10-mer PBM (8x60K, AMADID 030236), 300 nM GST-tagged protein, Alexa Fluor 488 anti-GST; buffer, salt, pH and temperature not stated (as in Berger); high values mean tight binding. Conditions: protein: ivt; tags: N-terminal GST; dsDNA, one strand shown. The method, boiled down:
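After in vitro transcription/translation, GST-tagged homeodomains were quantified against a recombinant GST standard curve by anti-GST western blot. They were then placed in duplicate at 300 nM final concentration on universal 'all 10-mer' protein binding microarrays of 8×60K format.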
Turning to ACACAAAG, the binding signal turned out to be 0.236 ± 0.0826 E-score.
The same measure for AACACTAT: 0.295 ± 0.0435 E-score; for CAGTGTCG: 0.444 ± 0.0154 E-score; for ACCAAGTG: 0.208 ± 0.0393 E-score.
Regarding CACGAAAC, the binding signal is 0.152 ± 0.0288 E-score.
For GGTGTGCA the value was 0.391 ± 0.0295 E-score; for CACCATCC, 0.252 ± 0.00467 E-score; for AGATACCT, 0.179 ± 0.011 E-score.
For GGATAACA, the binding signal amounted to 0.204 ± 0.00942 E-score.
On to ATTGACAC, for which the binding signal came to 0.438 ± 0.0129 E-score.
As to GGAGTAGA, the binding signal is 0.2198 ± 0.000615 E-score.
For the sequence AGACCCCT, the binding signal stood at 0.155 ± 0.0162 E-score.
CCCCGAAC: the binding signal came to 0.181 ± 0.00559 E-score.
Turning to ATCCCCTG, the binding signal amounted to 0.156 ± 0.0119 E-score.
In the case of GCACACCA, the binding signal was determined as 0.401 ± 0.0217 E-score.
ACCCTTAG: the binding signal is 0.172 ± 0.00692 E-score.
The same measure for CACCATTC: 0.23 ± 0.0429 E-score.
For the sequence CCGAGTCA, the binding signal is 0.157 ± 0.00701 E-score.
In the case of CGCACCAC, the binding signal turned out to be 0.206 ± 0.0107 E-score.
As to CGCGTCAG, the binding signal came to 0.154 ± 0.00463 E-score.
Turning to TCTTAACA, the binding signal stood at 0.202 ± 0.0606 E-score.
With CACACACA, the binding signal is 0.184 ± 0.063 E-score.
For GCACACAC the value was 0.275 ± 0.0355 E-score; for GACTCCAC, 0.211 ± 0.00527 E-score; for CGAGGAAC, 0.197 ± 0.0457 E-score.
With CAACACCG, the binding signal was 0.46689 ± 0.000212 E-score.
In the case of GGGTAGTA, the binding signal came out at 0.161 ± 0.0206 E-score.
In the case of AAGGTGTA, the binding signal worked out at 0.461 ± 0.0153 E-score.
Regarding GTATCAAA, the binding signal was 0.159 ± 0.0425 E-score.
On to ACACTCTA, for which the binding signal amounted to 0.367 ± 0.0161 E-score.
For the sequence TCGGTACA, the binding signal came out at 0.219 ± 0.0249 E-score.
On to CAACACCC, for which the binding signal was found to be 0.456 ± 0.00535 E-score.
CCCCCTGC: the binding signal was found to be 0.156 ± 0.0255 E-score.
For the sequence GAATTACA, the binding signal was found to be 0.22 ± 0.0378 E-score.
In the case of GCACCGAC, the binding signal turned out to be 0.225 ± 0.017 E-score.
For the sequence AAGTGTTA, the binding signal was found to be 0.393 ± 0.0449 E-score.
Take ACGTGTGG: the binding signal turned out to be 0.218 ± 0.0138 E-score.
The same measure for CTGTACCC: 0.183 ± 0.0197 E-score.
For the sequence CCAGGATC, the binding signal was 0.193 ± 0.0154 E-score.
For the sequence AGCACCGC, the binding signal is 0.288 ± 0.023 E-score.
For GCACGACA the value was 0.2099 ± 0.000516 E-score; for GAGGGGTA, 0.277 ± 0.00472 E-score; for ACACCGTA, 0.4704 ± 0.00388 E-score.
Take CACTTATG: the binding signal came to 0.161 ± 0.0539 E-score.
In the case of CACCCGCC, the binding signal is 0.339 ± 0.0104 E-score.
For CACCTCCC, the binding signal was 0.256 ± 0.00611 E-score.
Consider ACTTAATG, for which the binding signal worked out at 0.219 ± 0.0268 E-score.
GTGTTAGA: the binding signal came out at 0.41 ± 0.0163 E-score.
Consider CACTACAC, for which the binding signal was found to be 0.443 ± 0.00461 E-score.
Take AGAACACC: the binding signal stood at 0.459 ± 0.00494 E-score.
For ACCCGGGC the value was 0.199 ± 0.0334 E-score; for AGCGCGGG, 0.2629 ± 0.0007 E-score; for CTAGGACA, 0.162 ± 0.0316 E-score.
For AGTGTTGC the value was 0.321 ± 0.00542 E-score.
As for CGGTGCCA, the binding signal was 0.19 ± 0.0233 E-score.
For the sequence CACCAGCC, the binding signal was determined as 0.239 ± 0.0131 E-score.
Consider GCGAACCC, for which the binding signal turned out to be 0.174 ± 0.0509 E-score.
Take CCGAACCG: the binding signal was determined as 0.175 ± 0.0143 E-score.
As to GTCGTGTA, the binding signal was 0.438 ± 0.00933 E-score.
Consider AACACTCG, for which the binding signal came out at 0.337 ± 0.0357 E-score.
Consider GGTGTGAA, for which the binding signal worked out at 0.427 ± 0.00482 E-score.
Regarding TGATAACA, the binding signal was 0.153 ± 0.0108 E-score.
For TACCAACA the value was 0.167 ± 0.0345 E-score; for GGGAACCC, 0.184 ± 0.0515 E-score.
Consider CGGGGTGC, for which the binding signal is 0.219 ± 0.0401 E-score.
The same measure for AAACCACA: 0.2156 ± 0.00176 E-score.
In the case of AGGGGACA, the binding signal was determined as 0.179 ± 0.0364 E-score.
In the case of CCCCTCGC, the binding signal came to 0.169 ± 0.0263 E-score.
As for CCCCGGAG, the binding signal is 0.261 ± 0.00517 E-score.
For ACGACACG the value was 0.426 ± 0.0132 E-score; for ATACCGCA, 0.179 ± 0.00528 E-score.
With ATACACAC, the binding signal was found to be 0.315 ± 0.0133 E-score.
The same measure for TACCCGGA: 0.247 ± 0.00272 E-score.
On to ACACACGC, for which the binding signal is 0.267 ± 0.0306 E-score.
With GGTGTAAA, the binding signal amounted to 0.476 ± 0.0157 E-score.
For AGTGACAC the value was 0.469 ± 0.00575 E-score; for GTGTAGTA, 0.464 ± 0.0137 E-score.
As for CAGGGGTC, the binding signal was 0.242 ± 0.0124 E-score.
For CACCGGCG the value was 0.244 ± 0.0186 E-score; for AACCCCCA, 0.209 ± 0.0281 E-score; for GTACTGAC, 0.172 ± 0.0189 E-score.
For the sequence GGGGATAC, the binding signal came to 0.254 ± 0.0111 E-score.
Take GCACCACA: the binding signal came out at 0.154 ± 0.00776 E-score.
For GGAGGGGA, the binding signal came to 0.158 ± 0.02 E-score.
As to CCCCACGA, the binding signal stood at 0.1526 ± 0.000735 E-score.
The same measure for ATTAACCC: 0.187 ± 0.00393 E-score; for AGTGTTCA: 0.343 ± 0.0114 E-score.
